This is an account of results in PubChem BioAssay (EPA / NIEHS).

For orientation: AC50 means the midpoint of the concentration-response curve, whichever way the signal moves.

Activity calls are given as the source filed them. How the source made its calls: active means hit-call score of the fitted dose curve at least 0.9, where 1 is the maximum; inactive means score below 0.9.

The first test in a line: ATG_GRE_CIS: Attagene CIS-FACTORIAL HepG2 Assay for human Glucocorticoid Response Elements (GRE) (AID 2282947). The settings on record: HepG2 GRE cis-reporter, Attagene multiplex mRNA; actives raise or lower the signal. In short, it runs like this: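 HepG2, transient cis-reporter transfection, 24 h. Reporter mRNA: RT-PCR then CE, fluorescence. Fit both directions vs DMSO.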
Turning to `CCCCCCCCCCBr`, the compound was called inactive.
The same measure, in the same setting: in the case of `N#CCCC(Br)(C#N)CBr` (stereo unspecified) it was “inactive”; in that of `O=C(NC(=O)c1c(F)cccc1F)Nc1cc(Cl)c(Oc2ncc(C(F)(F)F)cc2Cl)c(Cl)c1`, “inactive”.
On the same count and under the same terms, next, `Cc1cc(SCc2sc(-c3ccc(C(F)(F)F)c(F)c3)nc2C)ccc1OCC(=O)O`: “inactive”.
Still for that read-out and setting: in the case of `ClCc1ccccc1CCl` it was “inactive”; in that of `N#Cc1ccc(Cl)cc1`, “inactive”.
Consider `C[N+](C)(C)Cc1ccccc1`, for which the compound was called inactive.
On the same count and under the same terms, next, `O=C1C=CC(=O)c2ccccc21`: “inactive”; `CC(O)(CS(=O)(=O)c1ccc(F)cc1)C(=O)Nc1ccc(C#N)c(C(F)(F)F)c1` (stereo unspecified): “inactive”; `CCOC(=O)CC(=O)CCl`: “inactive”.
Consider `O=C(NC(=O)c1c(F)cccc1F)Nc1cc(Cl)c(OC(F)(F)C(F)C(F)(F)F)cc1Cl` (stereo unspecified), for which the compound was called inactive.
On the same count and under the same terms, next, `C=CC(=O)NC(C)(C)CC(C)=O`: “inactive”; `CC(C)CP(=S)(S)CC(C)C`: “inactive”; `Cc1cc(C(F)(C(F)(F)F)C(F)(F)F)ccc1NC(=O)c1cccc(I)c1C(=O)NC(C)(C)CS(C)(=O)=O`: “inactive”.
Same read-out and setting: in the case of `O=S1OC[C@@H]2[C@H](CO1)[C@]1(Cl)C(Cl)=C(Cl)[C@@]2(Cl)C1(Cl)Cl` (stereo partly specified) it was “inactive”.
On the same count and under the same terms, in the case of `CC1(C)[C@H](/C=C2\CCSC2=O)[C@@H]1C(=O)OCc1coc(Cc2ccccc2)c1` it was “inactive”; in that of `CNC(=O)CSP(=O)(OC)OC`, “inactive”; in that of `c1csc(-c2ccc(-c3cccs3)s2)c1`, “inactive”.
Regarding `NC(=O)c1ccc(N)nc1`, the result was inactive.
On to `CC(F)(F)CC(F)(F)F`, for which the call was inactive.
For `C=CC(=O)[O][Sn]([CH2]CCC)([CH2]CCC)[CH2]CCC`, the AC50 is 0.412 µM (active).
For the compound `O=S(=O)(C(Cl)(Cl)Cl)C(Cl)(Cl)Cl`, the call was inactive.
The same measure, in the same setting: next, `COC(=O)c1cc(Oc2ccc(Cl)cc2Cl)ccc1[N+](=O)[O-]`: “inactive”; `CC(C)(c1ccc(O)c(-c2ccccc2)c1)c1ccc(O)c(-c2ccccc2)c1`: “inactive”.
On the same count and under the same terms, in the case of `CCOC(=O)OC1=C(c2cc(C)ccc2C)C(=O)NC12CCC(OC)CC2` (stereo unspecified) it was “inactive”; in that of `CN(C1CCCCC1)C1CCCCC1`, “inactive”; in that of `ClCCN1CCOCC1`, “inactive”.
On the same count and under the same terms, in the case of `FC(F)OCC(F)(F)C(F)(F)F` it was “inactive”; in that of `N#Cc1ccccc1N`, “inactive”; in that of `[F][Sn]([c]1ccccc1)([c]1ccccc1)[c]1ccccc1`, “inactive”.
For the compound `C[As+](C)(C)CC(=O)[O-]`, the result was inactive.
Same read-out and setting: next, `O=C(Nc1ccc(Br)cc1)c1cc(Br)cc(Br)c1O`: “inactive”; `O=[N+]([O-])c1ccc(Cl)c([N+](=O)[O-])c1`: “inactive”; `CC(=Cc1ccccc1)[N+](=O)[O-]`: “inactive”.
On the same count and under the same terms, next, `CCOc1ccc(N)cc1`: “inactive”.

A short description of a further test: ATG_ISRE_CIS: Attagene CIS-FACTORIAL HepG2 Assay for human Interferon Regulatory Factor 1 (IRF1) binding to an Interferon-Stimulated Response Element (ISRE) (AID 2282948). The settings on record: HepG2 ISRE cis-reporter (Attagene), mRNA transcription readout; actives raise or lower the signal. A digest of the protocol: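 Uses HepG2 liver cells transfected with cis-regulated reporters and measures mRNA 24 h post-dosing through RT-PCR, primer-extension labelling and capillary electrophoresis, with DMSO as negative control.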
`CCCCCCCCCCBr`: the compound was called inactive.
As for `N#CCCC(Br)(C#N)CBr` (stereo unspecified), the AC50 was 60.8 µM (active).
Take `O=C(NC(=O)c1c(F)cccc1F)Nc1cc(Cl)c(Oc2ncc(C(F)(F)F)cc2Cl)c(Cl)c1`: the call was inactive.
Still for that read-out and setting: in the case of `C=C(C)[C@@H]1CC=C(C=O)CC1` it was “inactive”.
As to `Cc1cc(SCc2sc(-c3ccc(C(F)(F)F)c(F)c3)nc2C)ccc1OCC(=O)O`, the AC50 was 42.8 µM (active).
Same read-out and setting: in the case of `ClCc1ccccc1CCl` it was 45.9 µM (active).
For the compound `N#Cc1ccc(Cl)cc1`, the outcome was inactive.
`C[N+](C)(C)Cc1ccccc1`: the call was inactive.
In the case of `CC(O)(CS(=O)(=O)c1ccc(F)cc1)C(=O)Nc1ccc(C#N)c(C(F)(F)F)c1` (stereo unspecified), the outcome was inactive.
With `CCOC(=O)CC(=O)CCl`, the AC50 is 31.2 µM (active).
Take `O=C(NC(=O)c1c(F)cccc1F)Nc1cc(Cl)c(OC(F)(F)C(F)C(F)(F)F)cc1Cl` (stereo unspecified): the compound was classed as inactive.
On the same count and under the same terms, next, `C=CC(=O)NC(C)(C)CC(C)=O`: “inactive”; `CC(C)CP(=S)(S)CC(C)C`: “inactive”; `O=S1OC[C@@H]2[C@H](CO1)[C@]1(Cl)C(Cl)=C(Cl)[C@@]2(Cl)C1(Cl)Cl` (stereo partly specified): “inactive”.
On the same count and under the same terms, in the case of `CC1(C)[C@H](/C=C2\CCSC2=O)[C@@H]1C(=O)OCc1coc(Cc2ccccc2)c1` it was “inactive”; in that of `CNC(=O)CSP(=O)(OC)OC`, “inactive”.
As for `c1csc(-c2ccc(-c3cccs3)s2)c1`, the AC50 is 3.41 µM (active).
Regarding `C1CCC(C2CCCCC2)CC1`, the call was inactive.
On to `NC(=O)c1ccc(N)nc1`, for which the call was inactive.
On to `CC(F)(F)CC(F)(F)F`, for which the outcome was inactive.
Same read-out and setting: next, `C=CC(=O)[O][Sn]([CH2]CCC)([CH2]CCC)[CH2]CCC`: “inactive”; `COC(=O)c1cc(Oc2ccc(Cl)cc2Cl)ccc1[N+](=O)[O-]`: “inactive”; `CC(C)(c1ccc(O)c(-c2ccccc2)c1)c1ccc(O)c(-c2ccccc2)c1`: “inactive”.
On to `CCOC(=O)OC1=C(c2cc(C)ccc2C)C(=O)NC12CCC(OC)CC2` (stereo unspecified), for which the compound was called inactive.
In the case of `CCCSP(=S)(OCC)Oc1ccc(SC)cc1` (stereo unspecified), the call was inactive.
`CN(C1CCCCC1)C1CCCCC1`: the compound was classed as inactive.
The same measure, in the same setting: next, `ClCCN1CCOCC1`: “inactive”.
Still for that read-out and setting: next, `FC(F)OCC(F)(F)C(F)(F)F`: “inactive”.
For `[F][Sn]([c]1ccccc1)([c]1ccccc1)[c]1ccccc1`, the AC50 is 0.562 µM (active).
`C[As+](C)(C)CC(=O)[O-]`: the compound was called inactive.
On to `O=C(Nc1ccc(Br)cc1)c1cc(Br)cc(Br)c1O`, for which the compound was classed as inactive.
For the compound `CC(=Cc1ccccc1)[N+](=O)[O-]`, the AC50 is 7.14 µM (active).
`CCOc1ccc(N)cc1`: the outcome was inactive.

The next test is described as follows: ATG_M_32_CIS: Attagene CIS-FACTORIAL HepG2 Assay for M32 Transcription Factor (Internal Marker) (AID 2282949).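 Further: background control marker of the multiplexed CIS panel rather than a real target.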 The note with it: HepG2 Attagene cis-factorial M32 reporter, mRNA; actives raise or lower the signal. A digest of the protocol:
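Transient MRTU transfection of HepG2; 24 h compound treatment; TriZol RNA, oligo(dT) RT, reporter PCR, 6-FAM primer extension, HpaI cut, CE. Gain/loss of signal vs DMSO.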
Consider `CCCCCCCCCCBr`, for which the call was inactive.
Regarding `N#CCCC(Br)(C#N)CBr` (stereo unspecified), the compound was called inactive.
Still for that read-out and setting: next, `O=C(NC(=O)c1c(F)cccc1F)Nc1cc(Cl)c(Oc2ncc(C(F)(F)F)cc2Cl)c(Cl)c1`: “inactive”; `C=C(C)[C@@H]1CC=C(C=O)CC1`: “inactive”; `Cc1cc(SCc2sc(-c3ccc(C(F)(F)F)c(F)c3)nc2C)ccc1OCC(=O)O`: “inactive”.
On the same count and under the same terms, in the case of `ClCc1ccccc1CCl` it was “inactive”; in that of `N#Cc1ccc(Cl)cc1`, “inactive”; in that of `C[N+](C)(C)Cc1ccccc1`, “inactive”.
The same measure, in the same setting: in the case of `O=C1C=CC(=O)c2ccccc21` it was “inactive”.
Take `CC(O)(CS(=O)(=O)c1ccc(F)cc1)C(=O)Nc1ccc(C#N)c(C(F)(F)F)c1` (stereo unspecified): the call was inactive.
Turning to `CCOC(=O)CC(=O)CCl`, the outcome was inactive.
Still for that read-out and setting: next, `O=C(NC(=O)c1c(F)cccc1F)Nc1cc(Cl)c(OC(F)(F)C(F)C(F)(F)F)cc1Cl` (stereo unspecified): “inactive”.
Take `C=CC(=O)NC(C)(C)CC(C)=O`: the compound was classed as inactive.
In the case of `Cc1cc(C(F)(C(F)(F)F)C(F)(F)F)ccc1NC(=O)c1cccc(I)c1C(=O)NC(C)(C)CS(C)(=O)=O`, the compound was called inactive.
For the compound `O=S1OC[C@@H]2[C@H](CO1)[C@]1(Cl)C(Cl)=C(Cl)[C@@]2(Cl)C1(Cl)Cl` (stereo partly specified), the compound was classed as inactive.
On the same count and under the same terms, in the case of `CC1(C)[C@H](/C=C2\CCSC2=O)[C@@H]1C(=O)OCc1coc(Cc2ccccc2)c1` it was “inactive”; in that of `CNC(=O)CSP(=O)(OC)OC`, “inactive”; in that of `c1csc(-c2ccc(-c3cccs3)s2)c1`, “inactive”.
`C1CCC(C2CCCCC2)CC1`: the compound was called inactive.
The same measure, in the same setting: in the case of `CC(F)(F)CC(F)(F)F` it was “inactive”.
On the same count and under the same terms, in the case of `O=S(=O)(C(Cl)(Cl)Cl)C(Cl)(Cl)Cl` it was “inactive”.
The same measure, in the same setting: next, `COC(=O)c1cc(Oc2ccc(Cl)cc2Cl)ccc1[N+](=O)[O-]`: “inactive”.
Turning to `Clc1cc(C(Cl)(Cl)Cl)cnc1Cl`, the compound was classed as inactive.
Still for that read-out and setting: next, `CCOC(=O)OC1=C(c2cc(C)ccc2C)C(=O)NC12CCC(OC)CC2` (stereo unspecified): “inactive”.
Same read-out and setting: in the case of `CCCSP(=S)(OCC)Oc1ccc(SC)cc1` (stereo unspecified) it was “inactive”; in that of `CN(C1CCCCC1)C1CCCCC1`, “inactive”.
The same measure, in the same setting: in the case of `ClCCN1CCOCC1` it was “inactive”; in that of `FC(F)OCC(F)(F)C(F)(F)F`, “inactive”.
Take `[F][Sn]([c]1ccccc1)([c]1ccccc1)[c]1ccccc1`: the compound was classed as inactive.
Still for that read-out and setting: next, `C[As+](C)(C)CC(=O)[O-]`: “inactive”; `O=C(Nc1ccc(Br)cc1)c1cc(Br)cc(Br)c1O`: “inactive”; `O=[N+]([O-])c1ccc(Cl)c([N+](=O)[O-])c1`: “inactive”.
The same measure, in the same setting: next, `CC(=Cc1ccccc1)[N+](=O)[O-]`: “inactive”.
